Assay results as given in PubChem BioAssay AID2284154 (EPA ToxCast).
Calls of active or inactive are those of the source. How the source made its calls: active means hit-call score of the fitted dose curve at least 0.9, where 1 is the maximum; inactive means score below 0.9.

Each compound was assayed against Muscarinic acetylcholine receptor M3 (Homo sapiens) (UniProt P20309) (assay: ERF_FR_GPCR_hCHRM3: Eurofins (ERF) G Protein-Coupled Receptor (GPCR) Radioligand Binding LeadHunter Assay for human Muscarinic Acetylcholine Receptor M3 Antagonism, conducted at France lab site).
Sequence of Muscarinic acetylcholine receptor M3 (Homo sapiens) (P20309 whole entry, looked up): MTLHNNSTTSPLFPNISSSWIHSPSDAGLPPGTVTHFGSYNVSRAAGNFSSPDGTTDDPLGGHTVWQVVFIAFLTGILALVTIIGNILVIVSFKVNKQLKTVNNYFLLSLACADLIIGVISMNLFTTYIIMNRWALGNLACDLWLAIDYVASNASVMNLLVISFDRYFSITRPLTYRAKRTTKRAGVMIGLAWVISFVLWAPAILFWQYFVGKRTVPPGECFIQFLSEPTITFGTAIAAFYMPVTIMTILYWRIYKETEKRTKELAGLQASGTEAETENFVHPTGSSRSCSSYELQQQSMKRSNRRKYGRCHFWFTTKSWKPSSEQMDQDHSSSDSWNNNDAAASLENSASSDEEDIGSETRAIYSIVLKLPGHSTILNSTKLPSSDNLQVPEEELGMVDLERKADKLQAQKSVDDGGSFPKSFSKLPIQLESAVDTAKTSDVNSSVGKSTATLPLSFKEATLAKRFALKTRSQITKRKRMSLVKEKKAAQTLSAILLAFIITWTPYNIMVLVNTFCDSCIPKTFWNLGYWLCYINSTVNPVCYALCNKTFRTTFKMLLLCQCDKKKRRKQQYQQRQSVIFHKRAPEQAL
Experimental: ERF_FR_GPCR_hCHRM3 is a biochemical, single-readout assay that uses extracted gene-proteins in a cell-free assay. Measurements were taken 1 hour after chemical dosing in a 96-well plate. See M3 Human Acetylcholine (Muscarinic) GPCR Binding (Antagonist Radioligand) Assay, Cerep.ERF_FR_GPCR_hCHRM3 is an assay component calculated from the ERF_FR_GPCR_hCHRM3 assay. It is designed to measure radioligand binding using a type of binding reporter as detected by scintillation counting with radiometry technology.Data from the assay component ERF_FR_GPCR_hCHRM3 was analyzed at the assay endpoint, ERF_FR_GPCR_hCHRM3, in the positive analysis fitting direction relative to DMSO as the negative control and baseline of activity. Using a type of binding reporter, loss-of-signal activity can be used to understand changes in binding as they relate to gene CHRM3. To generalize the intended target to other relatable targets, this assay endpoint is annotated to the gpcr intended target family, where the subfamily is acetylcholine (Muscarinic).
Human cells are incubated for 60 minutes at room temprature with [3H]4-DAMP ligand (0.2 nM) and 4-Damp methiodide as control inhibitor.Test Sample Requirements: Minimum for 1) Screen: 60 ul of 10 mM stock -OR- 1 mg (pre-weighed) for 10 uM final testing. 2) Dose Response: 90 ul of 10 mM stock -OR- 1 mg (pre-weighed) for a top concentration at 10 uM.
`O=C(/C=C/c1ccc(O)cc1)CC(=O)/C=C/c1ccc(O)cc1` was tested, and the AC50 was 2710 nM (active).
